A selection: hits, their analogues and other compounds. The true share with any hit is near 9.9%.
MCF10A rerep = DNA re-replication induction in MCF 10a cells. MCF 10A DNA re-replication, Hoechst nuclear intensity, 48 h. Potency, µM (series often up to 46.1 µM), without a hit: at the highest dose activity, positive = re-replication, hits mostly activators. 350,000 tested, 2.9% active. AID 624296; also: potency is read from the fitted curve at half-maximal effect; % of control where 0% means no effect; nearly all actives have a fitted effect of over 50% in size
IL1B secr inh = inflammasome signaling inhibition, IL-1 beta readout. THP-1 LPS/ATP IL-1B secretion, AlphaLISA, 16 h; stronger effect = lower value. activity change, % at 57.5 µM. 360,000 tested, 4.7% active; in the data active = activity change below about -50%; inconclusive = mostly about -30% to -49%; also: % is scaled to controls: 0 for no effect and ±100 for the full control effect
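THP-1 cells pretreated 1 hr with compounds (up to 57.5 uM final), then stimulated with LPS (250 ng/mL final) plus ATP (1.25 mM final); secreted IL-1B measured by AlphaLISA after 16 hr, decreased signal indicating inhibition.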
SW480 rerep = DNA re-replication induction in SW480 cells. SW480 DNA re-replication, Hoechst DNA content imaging, 48 h. Potency, µM (top dose mostly 46.1 µM), for inactives: top-dose re-replication activation, hits mostly activators. 340,000 tested, 1.8% active. AID 624297; also: potency is read from the fitted curve at half-maximal effect; % of control where 0% means no effect; nearly all actives have a fitted effect of over 55% in size
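Cells (250 per well) received 23 nL compound or DMSO by pin tool and were kept 48 hr at 37 C, 5% CO2. Nuclei were then stained with Hoechst for 40 min and scanned for DNA content.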
KB-V1 cytotox = kills drug-selected multidrug resistant KB-V1 cells; 400,000 tested, 3.4% active; KB-V1 MDR cells viability, CellTiter-Glo, 72 h; AID 1347076; Potency, µM (top dose mostly 46.1 µM), actives largely listed as cytotoxic; also: potency is read from the fitted curve at half-maximal effect; % is scaled to controls: 0 for no effect and ±100 for the full control effect; nearly all actives have a fitted effect of over 60% in size
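Cytotoxicity via CellTiter-Glo luminescence after 72 h compound exposure at 37 degrees C. Cells: drug-selected KB-V1 line, DMEM phenol-red free plus 10% FBS. Compounds tested at multiple concentrations; normalized data fitted to concentration-effect curves.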
KB-3-1 tox = kills parental KB-3-1 adenocarcinoma cells. KB-3-1 viability, CellTiter-Glo ATP luminescence, 72 h. Potency, µM (doses to about 46.1 µM), most hits filed as cytotoxic. 400,000 tested, 1.4% active. AID 1347075; also: potency is read from the fitted curve at half-maximal effect; % is scaled to controls: 0 for no effect and ±100 for the full control effect; nearly all actives have a fitted effect of over 60% in size
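Cells are dispensed, compounds pinned in, plates held at 37 °C for 72 h, then CellTiter-Glo is added and luminescence read after 10 minutes. Cell line: parental KB-3-1 in phenol-red-free DMEM, 10% FBS.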
The depositor's hits bear a star; i = inactive; ? = inconclusive; / = no result given; [ ] = another dose, or the depositor's remark. Unless noted, calls follow the shape of the dose curve; as a rule, active = well fitted curve in the direction sought with a large enough effect; inconclusive = small, poorly fitted or top-dose-only effect, or another doubt; inactive = no such curve, though single readings can be large; an effect the other way counts as inactive or inconclusive.

SMILES	MCF10A rerep	IL1B secr inh	SW480 rerep	KB-V1 cytotox	KB-3-1 tox
Cc1cccc(OCCN2C(=O)C(=O)c3cc(C)ccc32)c1	18µM*	?	?	?	?
CC(C)C(=O)Nc1nc(-c2ccc(S(=O)(=O)N3CCOCC3)cc2)cs1	?	-5	9%	/	/
COc1ccc(S(=O)(=O)N2CCc3cc(OC)c(OC)cc3C2)cc1	9%	-21	0%	i	i
Cc1cc2nc(-c3cc(NC(=O)c4cc5ccccc5o4)ccc3Cl)oc2cc1C	/	/	/	i	i
COc1ccc(-c2n(Cc3ccccc3)c3ccccc3[n+]2Cc2ccccc2)cc1	4%	-87*	?	i	7.3µM*
O=C(O)/C=C/C(=O)NCc1cn(-c2ccccc2)nc1-c1cccc(Br)c1	2%	-58*	-126%	i	i
CN(C)S(=O)(=O)c1ccc(-c2csc(N/N=C/c3ccco3)n2)cc1	?	-94*	-10%	?	?
N#CC1=C(N)Oc2cc(N)ccc2C1c1ccc(Cl)cc1 (centres undefined)	?	-75*	?	i	i
Nc1c(C(=O)Nc2ccc3c(c2)OCCO3)nnn1Cc1ccc(F)cc1	2%	-7	-159%	i	i
Cc1ccccc1Nc1c(-c2cccnc2)nc2ccc(Cl)cn12	/	/	/	i	i
CN(C)S(=O)(=O)c1ccc(S(=O)(=O)NCc2ccc3c(c2)OCO3)cc1	1%	3	1%	i	i
CC(C)CC(=O)NC1(C(F)(F)F)C(=O)Nc2c1c(=O)[nH]c(=O)n2-c1ccccc1 (centres undefined)	/	/	/	i	i
O=C1NC(=O)C2(CCc3ccccc32)N1 (centres undefined)	-3%	26	4%	i	i
O=[N+]([O-])c1c(N2CCN(CCO)CC2)nc2ccccn12	0%	16	-8%	i	i
O=C(NC(Nc1nc2ccc([N+](=O)[O-])cc2s1)(C(F)(F)F)C(F)(F)F)c1ccccc1Cl	21µM*	-69*	?	i	?
OCC1OC(n2cnc3c(NCc4ccccc4O)ncnc32)C(O)C1O (centres undefined)	?	-86*	2.3µM*	10µM*	?
Cc1ccc(S(=O)(=O)Nc2ccc(-c3cn4ccc(C)cc4n3)cc2)cc1	21µM*	-12	0.73µM*	i	i
CCc1ccc(Oc2nnnn2-c2ccc(C(N)=O)cc2)cc1	-4%	-12	1%	i	i
COc1ccc(NC(=O)NCc2ccccn2)c(OC)c1	?	-14	3%	?	i
O=C(NCC1CCCO1)c1csc2c1CCCCC2 (centres undefined)	2.6µM*	-1	1%	i	i
O=C1N=C(N2CCCCC2)S/C1=C\c1ccncc1	8%	-52*	-1%[9.22 µM]	i	i
Cn1c(=O)n(-c2ccc(F)c(Cl)c2)c(=O)c2sc3ccccc3c21	/	/	/	i	i
Cc1cccc(-c2nc(NCCCN3CCOCC3)c3ccccc3n2)c1	?	-29	-2%	i	?
CCOc1cc(/C=N/O)ccc1OCC(=O)Nc1cccc(C)c1	?	-3	5%	13µM*	i
Cc1cc(C2=NNC(=NC3CC3)SC2)c(C)n1-c1ccccc1F	18µM*	0	?	i	?
CN(CCOc1ccccc1)CC(O)COc1ccccc1 (centres undefined)	-5%	-10	4%	i	i
OC(c1ccc(CN2CCCCC2)cc1)c1ncc(-c2ccccc2)[nH]1 (centres undefined)	/	-2	/	i	i
CCc1ccc(Nc2ccc3nonc3c2[N+](=O)[O-])cc1	-1%	-18	-93%	i	i
Cc1cc(C)cc(C(=O)Nc2ccc(N3CCN(C(=O)c4ccco4)CC3)cc2)c1	25%	-52*	?	/	/

Compound activity deposited in PubChem BioAssay by National Center for Advancing Translational Sciences (NCATS).
